For 15 compounds, inhibition results are on record in PubChem BioAssay AID2459 (The Scripps Research Institute Molecular Screening Center, 2010).

Some of the results follow. Calls of active or inactive are those of the source.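 The calls were made as follows: active = average inhibition across triplicates above the hit cutoff set in the primary screen (cut at about 32% in these data); inactive = the rest.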

Female germline-specific tumor suppressor gld-1 (Caenorhabditis elegans), sequence (Q17339 whole entry, looked up): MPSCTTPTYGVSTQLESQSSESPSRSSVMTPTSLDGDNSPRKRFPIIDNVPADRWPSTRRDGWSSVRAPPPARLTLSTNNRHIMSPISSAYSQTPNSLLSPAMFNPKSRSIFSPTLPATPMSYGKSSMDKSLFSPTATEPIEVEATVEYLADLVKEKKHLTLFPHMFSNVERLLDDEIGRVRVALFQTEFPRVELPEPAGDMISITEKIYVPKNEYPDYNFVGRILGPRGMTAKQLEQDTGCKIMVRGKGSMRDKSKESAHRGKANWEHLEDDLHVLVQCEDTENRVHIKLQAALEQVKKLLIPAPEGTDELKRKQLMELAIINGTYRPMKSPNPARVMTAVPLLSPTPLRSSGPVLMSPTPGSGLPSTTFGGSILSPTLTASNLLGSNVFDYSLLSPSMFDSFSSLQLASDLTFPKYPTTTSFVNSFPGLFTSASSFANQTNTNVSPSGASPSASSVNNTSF

The experiment concerns the target Female germline-specific tumor suppressor gld-1 (Caenorhabditis elegans) (UniProt Q17339). Briefly: C. elegans GLD-1 RNA interaction blockers – biochemical, fluorescence polarization, triplicate, confirmation (AID 2459).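 Also: 0% = GLD-1 with RNA probe and DMSO and 100% = wells lacking GLD-1.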 To be noted: GLD-1/FL-TGE RNA fluorescence polarization, at 5.96 µM, stronger effect = higher value.
The term inhibition denotes the change of the read-out against control, counted positive when it falls. On to `O=C1c2ccccc2-c2ncnc3c(N4CCOCC4)cc(N4CCOCC4)c1c23`, for which the inhibition was -4.23% (inactive).
For `COc1cc(C(=O)NCc2ccc3c(c2)cc(C)n3C)cc(OC)c1OC`, the inhibition was 5.96% (inactive).
With `COc1ccc2[nH]c(C)c(CCN(Cc3cccs3)C(=S)Nc3ccccc3OC)c2c1`, the inhibition was -3.16% (inactive).
For `COc1ccc(Nc2ccc([N+](=O)[O-])cn2)cn1`, the inhibition is 18.7% (inactive).
Regarding `N#C/C(=C(\O)C(F)(F)F)c1nnc2n1CCCCC2`, the inhibition is -8.93% (inactive).
`Cc1ccc(C)c(S(=O)(=O)N2CCN(C(=O)Nc3ccccc3)CC2)c1`: the inhibition is 2.41% (inactive).
`CN(C)c1ccc(Nc2c3c4c(cccc4n(C)c2=O)C(=O)c2ccccc2-3)cc1`: the inhibition is 63.3% (active).
To `C=C1CCN([C@@H](Cc2ccccc2)C(=O)N2CCOCC2)S(=O)(=O)c2ccccc21` belongs -0.33% (inactive); to `CN(CCOc1ccccc1)C(=O)c1cc(-c2ccco2)nc2ccccc12`, -3.07% (inactive).
Take `CC(NC(=O)CSc1nc2c(cc1C#N)CN(C)CC2)c1ccccc1` (stereo not given): the inhibition is -6.45% (inactive).
As for `CCCn1c(C2CCCN2c2nc(-c3ccc(C)cc3)cs2)nc2cc(Cl)c(N3CCCCC3)cc21` (stereo not given), the inhibition was -4.07% (inactive).
In the case of `COc1ccc(-c2nc(CS(=O)CC(=O)NCc3ccccn3)c(C)o2)cc1` (stereo not given), the inhibition is 61.1% (active).
For `N#CC1=C(N)C(C#N)(C#N)[C@H](c2ccsc2)[C@H]2COCC=C12` the value was 7.34% (inactive); for `Cc1ccccc1Nc1nc(N)nc(CSc2nnc3ccccn23)n1`, -3.26% (inactive); for `COC(=O)c1cc(CNC(=O)CC(C)c2ccccc2)ccc1OC` (stereo not given), -6.47% (inactive).
